# The source made the active and inactive calls. Cut-off read from the data, not from the text of the source, unless noted: active = inhibition above about 42%; inactive = the rest.
# Test system: not listed separately
# Assay: StAR promoter reporter inhibitors, counter-screen for LRH-1 inverse agonist project, cell-based, luminescence, high throughput (AID 651611; in the data active = inhibition above about 28%)
# Settings: StAR promoter luciferase reporter counterscreen, at 3.6 µM, active compounds read high
row,Compound,inhibition
1,Cc1cc(C)c2nc(-c3cccnc3)cc(C(=O)NC(C)c3cnn(C)c3C)c2c1 (stereo not drawn),10.3% (inactive)
2,O=C(NNc1ccccc1)C(=O)NNS(=O)(=O)c1ccc([N+](=O)[O-])cc1,1.65% (inactive)
3,CCOc1ccc(NC(=O)CN2C(=O)NC(C)(c3ccc(OC(F)F)cc3)C2=O)cc1 (stereo not drawn),18.8% (inactive)
4,COc1ccc(C(=O)N/N=C(\c2ccccc2)c2ccccn2)cc1,76.4% (active)
5,CN(C)c1ccc(NC(=O)CN2CCC(NC(=O)C3CCCCC3)CC2)cc1,12.2% (inactive)
6,O=C1CC(c2cccc([N+](=O)[O-])c2)c2ccc3ccccc3c2N1 (stereo not drawn),11.8% (inactive)
7,COC(=O)c1c(NC(=O)c2cccc(N3C(=O)CCC3=O)c2)sc2c1CCN(C(C)=O)C2,19.6% (inactive)
8,Cc1cc(C)c2c(C)c(C(=O)NCc3ccncc3)oc2c1,9.09% (inactive)
9,Cc1cc(C(=O)CSc2nnnn2C)c(C)n1CCc1ccc(F)cc1,5.26% (inactive)
10,O=C(COc1ccc2c(-c3ccccc3)cc(=O)oc2c1)NCCCn1ccnc1,9.33% (inactive)
11,CCOCC(=O)Nc1cccc(C(=O)OCC)c1,-6.06% (inactive)
12,COc1ccc(C2=Nn3c(nnc3-c3ccccc3OC)SC2)cc1OC1CCOC1 (stereo not drawn),54.4% (active)
13,O=C(Nc1ccc(Oc2ccccc2)cc1)c1csc([C@H]2C[C@H](O)[C@@H](CO)O2)n1,27.6% (inactive)
14,CCOC(=O)c1c(N)n(CCOC(=O)c2cccs2)c2nc3ccccc3nc12,0.69% (inactive)
15,O=C(Cc1cccs1)N/N=C\c1ccc([N+](=O)[O-])s1,12.1% (inactive)
16,CC(C)NC(=O)N1Cc2cc(C(=O)NC3CCCCC3)nc(-c3cccc(-c4cccnc4)c3)c2[C@@H]1CCO,27.6% (inactive)
17,Cc1ccc(C)c(NC(=O)CSc2nc3[nH]ncc3c(=O)[nH]2)c1,6.04% (inactive)
18,CCc1c(C)nc(SCC(=O)Nc2ccc3c(c2)OCCO3)[nH]c1=O,14.5% (inactive)
19,CC(C)(Oc1ccc(Cl)cc1)C(=O)OCC(=O)NCCc1ccccc1,10.5% (inactive)
20,CC1CCCN(c2cc(N(C)CCO)c([N+](=O)[O-])c3nonc23)C1 (stereo not drawn),14.3% (inactive)

row,Compound,inhibition
1,Cc1ccccc1OCC(=O)N/N=C/c1ccc([N+](=O)[O-])o1,18.6% (inactive)
2,O=C(CN1C(=O)C(c2ccc(F)cc2)=NC12CCCC2)Nc1ccc(F)cc1,23.4% (inactive)
3,O=NN(CCc1ccncc1)c1ccc(OCc2ccccc2)cc1,3.58% (inactive)
4,COc1ccc(NC(=O)CN2C(=O)NC3(CCCC3)C2=O)cc1,-8.92% (inactive)
5,Cc1cc(C)nc(NC(=O)c2ccc([N+](=O)[O-])o2)n1,17.2% (inactive)
6,COc1ccc(-c2cc(NC=O)c3ncc(-c4ccc(C(C)=O)cc4)n3c2)cn1,41.6% (active)
7,Cc1cc2oc(=O)cc(C)c2cc1NC(=O)CCl,32.9% (active)
8,Cc1onc(-c2ccccc2Cl)c1-c1nc(-c2ccncc2)no1,7.38% (inactive)
9,CS(=O)(=O)c1ccc2nc(NC(=O)C3CC(=O)N(c4ccccc4)C3)sc2c1 (stereo not drawn),29.6% (active)
10,CC(Cl)C(=O)Nc1ncc(C(F)(F)F)cc1Cl (stereo not drawn),13.3% (inactive)
11,CC1CCCC(C)N1C(=O)COC(=O)Cc1ccc(F)cc1 (stereo not drawn),-0.44% (inactive)
12,CCN(CC)S(=O)(=O)c1cccc(NC(=O)CNc2cccc(S(=O)(=O)N3CCCC3)c2)c1,26.7% (inactive)
13,Cc1cc(OCC(=O)Nc2cccnc2)c2c(C)c(C)c(=O)oc2c1,10.8% (inactive)
14,O=C(Nc1cccc(NC(=O)c2ccc([N+](=O)[O-])o2)c1)c1ccco1,23.5% (inactive)
15,C#CCN(C[C@@H]1[C@@H](OC(=O)NCc2ccc(OC)c(OC)c2)[C@@H](OC(=O)NCc2ccc(OC)c(OC)c2)Cn2c(=O)ccc(=O)n21)S(=O)(=O)c1ccc(C)cc1,16.6% (inactive)
16,CCCCOCCCNc1ncnc2c1[nH]c1ccccc12,13.1% (inactive)
17,O=C(COC(=O)Cc1ccc(F)cc1)NCCc1ccccc1,3.74% (inactive)
18,O=C(NCc1ccco1)c1nn(-c2ccccc2)c(=O)c2ccccc12,19.6% (inactive)
19,COc1cc2c(cc1OC)CN(C(=O)CN1CCN(S(=O)(=O)c3ccc(C)c(C)c3)CC1)CC2,19.9% (inactive)

# Target: Nuclear receptor subfamily 5 group A member 2 (Homo sapiens) (UniProt O00482)
# Sequence (O00482 whole entry, looked up): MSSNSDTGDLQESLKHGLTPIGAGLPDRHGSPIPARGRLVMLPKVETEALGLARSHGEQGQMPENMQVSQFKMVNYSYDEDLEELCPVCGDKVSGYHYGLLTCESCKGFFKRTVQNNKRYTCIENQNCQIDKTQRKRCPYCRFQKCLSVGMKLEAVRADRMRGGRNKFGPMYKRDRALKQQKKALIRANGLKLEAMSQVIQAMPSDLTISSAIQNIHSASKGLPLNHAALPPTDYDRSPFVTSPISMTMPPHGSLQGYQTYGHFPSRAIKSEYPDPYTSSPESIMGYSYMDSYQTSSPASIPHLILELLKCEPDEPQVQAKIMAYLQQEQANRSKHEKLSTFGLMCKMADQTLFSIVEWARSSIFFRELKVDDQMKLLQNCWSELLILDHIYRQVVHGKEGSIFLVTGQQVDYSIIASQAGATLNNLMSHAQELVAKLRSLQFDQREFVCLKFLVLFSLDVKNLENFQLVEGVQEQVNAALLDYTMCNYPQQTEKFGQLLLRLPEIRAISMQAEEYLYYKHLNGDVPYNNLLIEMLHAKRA
# Assay: LRH-1 (NR5A2) inverse agonists, retest, confirmation, cell-based, luminescence (AID 651613);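 note: HEK293T cells co-transfected with LRH-1 and StAR promoter luciferase reporter; 0% = vehicle wells and 100% = parental cells lacking receptor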
# Settings: cell-based LRH-1 luciferase reporter, inverse agonism; at 3.6 µM; active compounds read high
row,Compound,inhibition
1,Cc1cc(C)c2nc(-c3cccnc3)cc(C(=O)NC(C)c3cnn(C)c3C)c2c1 (stereo not drawn),57.6% (active)
2,O=C(NNc1ccccc1)C(=O)NNS(=O)(=O)c1ccc([N+](=O)[O-])cc1,12.9% (inactive)
3,CCOc1ccc(NC(=O)CN2C(=O)NC(C)(c3ccc(OC(F)F)cc3)C2=O)cc1 (stereo not drawn),62.6% (active)
4,COc1ccc(C(=O)N/N=C(\c2ccccc2)c2ccccn2)cc1,80.3% (active)
5,CN(C)c1ccc(NC(=O)CN2CCC(NC(=O)C3CCCCC3)CC2)cc1,62.6% (active)
6,O=C1CC(c2cccc([N+](=O)[O-])c2)c2ccc3ccccc3c2N1 (stereo not drawn),40.8% (inactive)
7,COC(=O)c1c(NC(=O)c2cccc(N3C(=O)CCC3=O)c2)sc2c1CCN(C(C)=O)C2,65.5% (active)
8,Cc1cc(C)c2c(C)c(C(=O)NCc3ccncc3)oc2c1,46.3% (active)
9,Cc1cc(C(=O)CSc2nnnn2C)c(C)n1CCc1ccc(F)cc1,49.4% (active)
10,O=C(COc1ccc2c(-c3ccccc3)cc(=O)oc2c1)NCCCn1ccnc1,36.4% (inactive)
11,CCOCC(=O)Nc1cccc(C(=O)OCC)c1,36.9% (inactive)
12,COc1ccc(C2=Nn3c(nnc3-c3ccccc3OC)SC2)cc1OC1CCOC1 (stereo not drawn),69.1% (active)
13,O=C(Nc1ccc(Oc2ccccc2)cc1)c1csc([C@H]2C[C@H](O)[C@@H](CO)O2)n1,56.6% (active)
14,CCOC(=O)c1c(N)n(CCOC(=O)c2cccs2)c2nc3ccccc3nc12,21.6% (inactive)
15,O=C(Cc1cccs1)N/N=C\c1ccc([N+](=O)[O-])s1,64.9% (active)
16,CC(C)NC(=O)N1Cc2cc(C(=O)NC3CCCCC3)nc(-c3cccc(-c4cccnc4)c3)c2[C@@H]1CCO,62.6% (active)
17,Cc1ccc(C)c(NC(=O)CSc2nc3[nH]ncc3c(=O)[nH]2)c1,58.1% (active)
18,CCc1c(C)nc(SCC(=O)Nc2ccc3c(c2)OCCO3)[nH]c1=O,63.7% (active)
19,CC(C)(Oc1ccc(Cl)cc1)C(=O)OCC(=O)NCCc1ccccc1,45.2% (active)
20,CC1CCCN(c2cc(N(C)CCO)c([N+](=O)[O-])c3nonc23)C1 (stereo not drawn),56.2% (active)

row,Compound,inhibition
1,Cc1ccccc1OCC(=O)N/N=C/c1ccc([N+](=O)[O-])o1,57.5% (active)
2,O=C(CN1C(=O)C(c2ccc(F)cc2)=NC12CCCC2)Nc1ccc(F)cc1,52.2% (active)
3,O=NN(CCc1ccncc1)c1ccc(OCc2ccccc2)cc1,73.2% (active)
4,COc1ccc(NC(=O)CN2C(=O)NC3(CCCC3)C2=O)cc1,51.2% (active)
5,Cc1cc(C)nc(NC(=O)c2ccc([N+](=O)[O-])o2)n1,61.6% (active)
6,COc1ccc(-c2cc(NC=O)c3ncc(-c4ccc(C(C)=O)cc4)n3c2)cn1,66% (active)
7,Cc1cc2oc(=O)cc(C)c2cc1NC(=O)CCl,58.9% (active)
8,Cc1onc(-c2ccccc2Cl)c1-c1nc(-c2ccncc2)no1,58.1% (active)
9,CS(=O)(=O)c1ccc2nc(NC(=O)C3CC(=O)N(c4ccccc4)C3)sc2c1 (stereo not drawn),60.4% (active)
10,CC(Cl)C(=O)Nc1ncc(C(F)(F)F)cc1Cl (stereo not drawn),58.9% (active)
11,CC1CCCC(C)N1C(=O)COC(=O)Cc1ccc(F)cc1 (stereo not drawn),47.2% (active)
12,CCN(CC)S(=O)(=O)c1cccc(NC(=O)CNc2cccc(S(=O)(=O)N3CCCC3)c2)c1,64.4% (active)
13,Cc1cc(OCC(=O)Nc2cccnc2)c2c(C)c(C)c(=O)oc2c1,63.2% (active)
14,O=C(Nc1cccc(NC(=O)c2ccc([N+](=O)[O-])o2)c1)c1ccco1,69% (active)
15,C#CCN(C[C@@H]1[C@@H](OC(=O)NCc2ccc(OC)c(OC)c2)[C@@H](OC(=O)NCc2ccc(OC)c(OC)c2)Cn2c(=O)ccc(=O)n21)S(=O)(=O)c1ccc(C)cc1,40% (inactive)
16,CCCCOCCCNc1ncnc2c1[nH]c1ccccc12,50% (active)
17,O=C(COC(=O)Cc1ccc(F)cc1)NCCc1ccccc1,37.8% (inactive)
18,O=C(NCc1ccco1)c1nn(-c2ccccc2)c(=O)c2ccccc12,57% (active)
19,COc1cc2c(cc1OC)CN(C(=O)CN1CCN(S(=O)(=O)c3ccc(C)c(C)c3)CC1)CC2,49.3% (active)

# — PubChem BioAssay
